Source: PubChem
Shown are actives, neighbours in structure and some others; about 3.5% of the full set was active somewhere.
TEAD-YAP block: TEAD-YAP interaction inhibition; inhibition, % at 9.12 µM; HEK-TIYL cells, TEAD-Gal4/YAP UAS-luciferase luminescence; 640,000 compounds, 1.4% hits; in the data active = inhibition above about 32%;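 note: 0% = median of test compound wells and 100% = reference inhibitor wells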
GPR151 ag: human GPR151 activation; Q8TDV0; activation, % at 11.2 µM; PathHunter beta-arrestin GPR151 cells, luminescence; 650,000 compounds, 1% hits; in the data active = activation above about 4.9%;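 note: 0% = median of compound wells and 100% = cells with positive control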
MITF inh: inhibitors of human MITF; AlphaScreen MITF homodimerization, bead proximity signal; inhibition, % at 2.6 µM; 650,000 compounds, 0.91% hits; in the data active = inhibition above about 50%;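 note: 0% = vehicle wells with protein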
FBW7 act: activators of human E3 ligase FBW7; Q969H0; AlphaScreen FBW7–phospho-cyclin E peptide binding, activator screen; normalized activity (activation), % at 26.1 µM; 650,000 compounds, 0.13% hits; AID 1259310; in the data active = normalized activity above about 1.9%;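 note: purified mutant Fbw7 with reduced substrate affinity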
GPR151 conf act: confirmation of human GPR151 activators; shares compounds with GPR151 ag; GPR151 PathHunter beta-arrestin cells, luminescence, 90 min; % of EA-reagent control over plate median; activation, % at 11.2 µM; 6,700 tested, under 10 active;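 active = mean percent activation across replicates above the confirmation screen cutoff of 4.91%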
GPR119 ag: GPR119 activation, counter-screen for GPR151 activators | shares compounds with GPR151 ag | GPR119 PathHunter beta-arrestin cells, luminescence, 90 min; 0 = compound-well median, 100 = enzyme-acceptor control | activation, % at 11.2 µM | 6,700 compounds, 0.3% hits;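 active = mean percent activation in the counterscreen above 29.09%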;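 note: counterscreen on off-target GPR119 to flag nonselective hits from the GPR151 activator screen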
Target sequence (Q8TDV5 whole entry, looked up): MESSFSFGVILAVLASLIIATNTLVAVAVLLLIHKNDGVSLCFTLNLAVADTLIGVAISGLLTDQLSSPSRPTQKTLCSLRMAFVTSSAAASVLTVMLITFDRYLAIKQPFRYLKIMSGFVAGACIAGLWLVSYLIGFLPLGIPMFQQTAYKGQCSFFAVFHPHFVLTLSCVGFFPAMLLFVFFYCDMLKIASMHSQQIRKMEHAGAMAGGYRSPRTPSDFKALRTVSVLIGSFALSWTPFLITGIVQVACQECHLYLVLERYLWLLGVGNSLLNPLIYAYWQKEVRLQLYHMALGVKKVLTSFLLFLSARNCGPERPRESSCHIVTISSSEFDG
* = called active by the depositor.

How did CCOC(=O)C1=C(C)NC(=O)NC1c1ccc([N+](=O)[O-])cc1 (centres undefined) do in these assays?
TEAD-YAP block: 1; GPR151 ag: 1; MITF inh: 1; FBW7 act: 1

What do the screens show for `COC(=O)c1ccc2c(=O)n(CCc3ccc(OC)c(OC)c3)c(SCC(=O)Nc3cc(C)on3)nc2c1`?
TEAD-YAP block: -2; GPR151 ag: 5.8*; MITF inh: -3; FBW7 act: 0; GPR151 conf act: 0; GPR119 ag: -8

What do the screens show for `Cc1ccc(CNC(=O)CCCn2c(=O)c3ccccc3n(CC(N)=O)c2=O)cc1`?
TEAD-YAP block: 0; GPR151 ag: 5.2*; MITF inh: -3; FBW7 act: 0; GPR151 conf act: 1; GPR119 ag: 4

Results for Cn1nccc1Nc1ccc(N2CCC(C(=O)NCc3cccc(C(F)(F)F)c3)CC2)nn1 ?
TEAD-YAP block: 11; GPR151 ag: 5.2*; MITF inh: -3; FBW7 act: 0; GPR151 conf act: 1; GPR119 ag: 1

How did C=C(C)c1cccc(C(C)(C)NC(=O)Nc2ccc(C(C)=O)cc2)c1 do in these assays?
TEAD-YAP block: -1; GPR151 ag: 0; MITF inh: 6; FBW7 act: 0

Results for CC(C)CN1CCC(CN(C)C(=O)c2cc(COc3ccc4ncccc4c3)on2)C1 (centres undefined) ?
TEAD-YAP block: -3; GPR151 ag: -1; MITF inh: -2; FBW7 act: 0

What do the screens show for `CCN1CCN(S(=O)(=O)c2ccc3c(c2)SC(C)CN3C(C)=O)CC1` (centres undefined)?
TEAD-YAP block: 6; GPR151 ag: 6.1*; MITF inh: -3; FBW7 act: 0; GPR151 conf act: 0; GPR119 ag: -2

How did CCCCCCCN(C(C)=O)C1CC(=O)N(c2ccc(OC(F)(F)F)cc2)C1=O (centres undefined) do in these assays?
TEAD-YAP block: 9; GPR151 ag: 0; MITF inh: -5; FBW7 act: 0

How did COc1cccc(NC(=O)CN(C)CC(=O)Nc2ccc(-c3ccccc3)cc2)c1 do in these assays?
TEAD-YAP block: -7; GPR151 ag: 1; MITF inh: -1; FBW7 act: 0

Results for Cc1[nH]c2ccccc2c(=O)c1Br ?
TEAD-YAP block: 7; GPR151 ag: 5.6*; MITF inh: 11; FBW7 act: 0; GPR151 conf act: 0; GPR119 ag: 7

Results for CCC(=O)Nc1nnc(S(=O)(=O)N2CCCC2)s1 ?
TEAD-YAP block: 4; GPR151 ag: 1; MITF inh: 0; FBW7 act: 1

What do the screens show for `CCOC(=O)C1(Cc2ccccc2Cl)CCN(C(=O)CCc2scnc2C)CC1`?
TEAD-YAP block: -71; GPR151 ag: 0; MITF inh: -1; FBW7 act: 0

How did CC1CCCCC1NC(=O)Cn1nc(-c2ccc(Cl)cc2)ccc1=O (centres undefined) do in these assays?
TEAD-YAP block: 4; GPR151 ag: 5.6*; MITF inh: 4; FBW7 act: 0; GPR151 conf act: 1; GPR119 ag: -4

Results for O=C1C(N2CCCCC2)=C(N2CCCCC2)C(=O)c2ccccc21 ?
TEAD-YAP block: -2; GPR151 ag: -3; MITF inh: -7; FBW7 act: -1

How did O=C1OC(/C=C/c2cccc(Cl)c2Cl)=NC/1=C\c1ccccc1Cl do in these assays?
TEAD-YAP block: -5; GPR151 ag: -1; MITF inh: -9; FBW7 act: 0

Results for CCc1ccc(NC(=O)CSc2nc3ncccc3[nH]2)cc1 ?
TEAD-YAP block: -10; GPR151 ag: 6.5*; MITF inh: 0; FBW7 act: 0; GPR151 conf act: 1; GPR119 ag: 5

What do the screens show for `CC(C)(C)CN1CCCC(CNS(=O)(=O)c2cccc3cccnc23)C1` (centres undefined)?
TEAD-YAP block: 3; GPR151 ag: 6.4*; MITF inh: 19; FBW7 act: 0; GPR151 conf act: 0; GPR119 ag: -8

What do the screens show for `Nc1ccccc1-c1nc2ccccc2[nH]c1=O`?
TEAD-YAP block: -55; GPR151 ag: 5.9*; MITF inh: 4; FBW7 act: 0; GPR151 conf act: -2; GPR119 ag: -16

How did Cc1ccc2nc(C)c(C(=O)N3CCCC3)n2c1 do in these assays?
TEAD-YAP block: 5; GPR151 ag: -1; MITF inh: -2; FBW7 act: 0

How did CCNS(=O)(=O)c1ccc(Cl)c(OC)c1 do in these assays?
TEAD-YAP block: -6; GPR151 ag: 8.0*; MITF inh: -5; FBW7 act: 0; GPR151 conf act: 0; GPR119 ag: 0

What do the screens show for `COc1ccccc1CN1CCCCCC1`?
TEAD-YAP block: 2; GPR151 ag: 1; MITF inh: 18; FBW7 act: 0

Results for CCOc1ccc2nc(NC(=O)c3ccc4c(c3)OCCO4)sc2c1 ?
TEAD-YAP block: -40; GPR151 ag: 0; MITF inh: 2; FBW7 act: 0

Results for CC(C)Oc1nc(-c2ccccc2Cl)nc2ccccc12 ?
TEAD-YAP block: 4; GPR151 ag: 1; MITF inh: 1; FBW7 act: 0

What do the screens show for `Cc1cc2c(c(-c3ccc(C(N)=O)cn3)c1)OC(CNC(=O)C13CC4CC(CC(C4)C1)C3)C2` (centres undefined)?
TEAD-YAP block: 0; GPR151 ag: 7.1*; MITF inh: -9; FBW7 act: 0; GPR151 conf act: 0; GPR119 ag: -3

What do the screens show for `[O-]/[N+](=C\c1ccncc1)c1ccc(Cl)cc1`?
TEAD-YAP block: 5; GPR151 ag: 5.2*; MITF inh: -1; FBW7 act: 0; GPR151 conf act: 2; GPR119 ag: 13

What do the screens show for `CC(=O)NC(NC(C)=O)c1ccccc1Cl`?
TEAD-YAP block: 6; GPR151 ag: 0; MITF inh: 0; FBW7 act: 0

Results for CS(=O)(=O)N(CC(=O)NC1CC2CCC1C2)c1ccc(F)c(Cl)c1 (centres undefined) ?
TEAD-YAP block: 1; GPR151 ag: 7.8*; MITF inh: 10; FBW7 act: 0; GPR151 conf act: 0; GPR119 ag: -5

What do the screens show for `CN(CC(=O)Nc1ccc(C(N)=O)cc1)CC(=O)Nc1ccccc1Cl`?
TEAD-YAP block: -5; GPR151 ag: 1; MITF inh: -11; FBW7 act: 0

Results for CCCN(CCC)CCCNC(=O)C(=O)Nc1ccc(I)cc1 ?
TEAD-YAP block: 3; GPR151 ag: 11*; MITF inh: -1; FBW7 act: 0; GPR151 conf act: 0; GPR119 ag: 0

How did Nc1c(C(=O)c2ccccc2)sc2nc3c(c(-c4cccs4)c12)CCCC3 do in these assays?
TEAD-YAP block: -10; GPR151 ag: -2; MITF inh: 23; FBW7 act: 1
